Measurements published in PubChem BioAssay (Tox21).
Inconclusive results are not listed. Entries that show only a call come without a potency. The source made the active and inactive calls. Calls follow the shape of the dose curve; as a rule, active = well fitted inhibition curve with a large enough effect in the repeat runs; inconclusive = weak or mixed curves; inactive = no such curve, though single readings can be large or run the other way.

Molecular target: Androgen receptor (Homo sapiens) (UniProt P10275)
Assay: qHTS assay to identify small molecule antagonists of the androgen receptor (AR) signaling pathway using the MDA cell line in the presence of 0.5 nM R1881 (AID 1259243); also: nearly all actives have a fitted effect of over 50% in size
Details: MDA-kb2 MMTV-luciferase, R1881 0.5 nM, 16 h; series mostly up to 92.4 µM
Description: U.S. Tox21 Program National Center for Advancing Translational Sciences [NCATS] NIH Chemical Genomics Center [NCGC] U.S. Environmental Protection Agency [EPA] National Institutes of Environmental Health Sciences [NIEHS] National Toxicology Program [NTP] U.S. Food and Drug Administration [FDA] Tox21 Assay Overview: Androgen receptor (AR) is an important member of the nuclear receptor family. Its signaling plays a critical role in AR-dependent prostate cancer and other androgen related diseases. Considerable attention has been given in the past decades to develop methods to study and screen for the environmental chemicals that have the potential to interfere with metabolic homeostasis, reproduction, developmental and behavioral functions. Therefore AR binding assay for screening androgen antagonists can be used to identify potential endocrine disruptors. MDA-kb2 cells (from ATCC, deposited by Wilson et al.) were used to screen for AR inhibitors against Tox21 compound libraries. These cells are human breast carcinoma cells that were stably transfected with a luciferase reporter gene under control of the MMTV promoter that contains response elements for both androgen receptor (AR) and glucocorticoid receptor (GR). The current screening for identification of AR inhibitors against Tox21 libraries used lower concentration (0.5 nM) of R1881 as a stimulator.
Tox21 Assay Protocol Summary: MDA-kb2 cells (cells cultured without CO2) were dispensed at 3,000 cells/well in 4 uL of culture medium into white wall/solid-bottom 1536-well plates (Corning Life Sciences, Corning, NY) using a Multidrop Combi (ThermoFisher Scientific, Waltham, MA) dispenser. After the assay plates were incubated at a 37C and 0% CO2 for 5 hr, 23 nL of compounds dissolved in DMSO, positive controls or DMSO only was transferred to the assay plate by a Pintool station (Kalypsys, San Diego, CA). The transfer of compounds was followed by the addition of 1 uL of 0.5 nM (final concentration) agonist (R1881)/culture medium using a Flying Reagent Dispenser (FRD, Aurora Discovery, San Diego, CA). The plates were incubated at 37C and 0% CO2 for 16 hr. For luciferase reporter gene assay, 4 uL of ONE-Glo reagent (Promega Corporation, Madison, WI) was added to each well using the FRD and after 30 min incubation at room temperature luminescence intensity was measured using ViewLux plate reader (PerkinElmer, Shelton, CT).
Potency is read from the fitted curve at half-maximal effect.

Sequence of Androgen receptor (Homo sapiens) (P10275 whole entry, looked up): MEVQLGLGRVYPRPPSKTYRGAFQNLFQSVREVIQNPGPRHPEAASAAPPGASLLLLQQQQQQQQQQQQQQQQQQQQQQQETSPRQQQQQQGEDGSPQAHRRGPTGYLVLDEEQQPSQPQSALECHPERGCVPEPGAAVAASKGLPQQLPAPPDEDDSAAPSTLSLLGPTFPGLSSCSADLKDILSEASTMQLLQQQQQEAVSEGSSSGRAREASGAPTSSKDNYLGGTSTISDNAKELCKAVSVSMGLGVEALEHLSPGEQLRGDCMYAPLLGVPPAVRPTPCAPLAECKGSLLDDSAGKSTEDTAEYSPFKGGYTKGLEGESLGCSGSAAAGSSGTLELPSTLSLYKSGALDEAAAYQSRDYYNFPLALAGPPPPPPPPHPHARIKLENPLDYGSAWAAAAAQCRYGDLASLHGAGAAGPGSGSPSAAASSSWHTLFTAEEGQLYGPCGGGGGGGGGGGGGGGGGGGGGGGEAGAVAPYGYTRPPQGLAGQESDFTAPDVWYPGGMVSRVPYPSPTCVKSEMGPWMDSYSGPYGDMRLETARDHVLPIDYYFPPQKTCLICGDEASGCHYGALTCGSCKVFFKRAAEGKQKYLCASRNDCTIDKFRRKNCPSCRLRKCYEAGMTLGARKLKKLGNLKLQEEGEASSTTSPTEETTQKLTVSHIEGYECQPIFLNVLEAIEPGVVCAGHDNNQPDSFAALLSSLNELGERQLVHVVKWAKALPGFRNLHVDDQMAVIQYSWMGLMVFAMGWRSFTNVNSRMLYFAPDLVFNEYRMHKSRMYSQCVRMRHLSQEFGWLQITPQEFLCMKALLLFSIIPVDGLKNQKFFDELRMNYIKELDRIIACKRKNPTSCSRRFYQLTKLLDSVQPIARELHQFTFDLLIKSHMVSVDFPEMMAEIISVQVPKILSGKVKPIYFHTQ

SMILES	Potency
FC(F)(F)c1ccc(Cl)c(Cl)c1	inactive
Nc1cc([N+](=O)[O-])ccc1O	inactive
C[Si](O[Si](C)(C)C)O[Si](C)(C)C	inactive
OCCOCCOCCO	inactive
CCc1cccc(C)c1N	inactive
c1ccc2c(c1)ccc1ccccc12	17.2 µM (active)
CC(c1cc2ccccc2s1)N(O)C(N)=O (stereo not drawn)	inactive
C[C@H]1C[C@@H]2[C@H]([C@@H](O)C[C@@]3(C)[C@H]2CC[C@]3(O)C(=O)CO)[C@@]2(C)C=CC(=O)C=C12	inactive
CC1CCC(C(C)C)C(O)C1 (stereo not drawn)	inactive
O=C(O)c1ccc2c(c1)C(=O)OC2=O	inactive
CCCCCCCCCCCCOCCO	inactive
Cc1ccc(N(C)C)cc1	inactive
O=C(O)c1ccccc1C(c1ccc(O)cc1)c1ccc(O)cc1	inactive
